Data published in PubChem BioAssay (Tox21).
Records with an inconclusive call do not appear. Entries that show only a call come without a potency. A number with no mark means an inactive call. Active and inactive are the calls of the source. Calls come from the whole dose curve; as a rule, active = well fitted inhibition curve with a large enough effect in the repeat runs; inconclusive = weak or mixed curves, or effect the other way; inactive = no such curve, though single readings can be large or run the other way.

Test: qHTS assay to identify small molecule antagonists of the retinoic acid receptor (RAR) signaling pathway (AID 1159552; note: nearly all actives have a fitted effect of over 50% in size)
Details: C3RL4 RARE luciferase reporter, retinol-stimulated, 6 h; series mostly up to 92.4 µM
Source text: National Center for Advancing Translational Sciences [NCATS]
NIH Chemical Genomics Center [NCGC]
U.S. Environmental Protection Agency [EPA]
National Institutes of Environmental Health Sciences [NIEHS]
National Toxicology Program [NTP]
U.S. Food and Drug Administration [FDA]
All-trans Retinoic acid (atRA) is the potent natural metabolite of retinol and plays an important role in normal embryonic development and maintenance of cellular phenotype in adult animals. atRA is the activating ligand for the retinoic acid receptors (RARs) which form heterodimers with retinoid X receptors (RXRs) on the retinoic acid response element (RARE). Through activation of the RAR/RXRs nuclear receptors, atRA regulates the transcription of a large number of protein-coding genes and regulatory RNAs. Intracellular levels of atRA are controlled by the retinol signaling pathway (RSP) that regulates the biosynthesis and catabolism of atRA to maintain physiological levels. Chemicals that interfere with the RSP can cause abnormal intracellular levels of atRA and therefore are potential developmental toxicants. To assess compounds for the potential adverse effect on embryonic development through interfering with retinol signaling, a cell-based RARE luciferase reporter gene assay was used. C3RL4 cell line (OARSA/CFSAN/FDA, Laurel, MD) was used to screen Tox21 10K compound library for identifying inhibitors of the RSP.
Tox21 Assay Protocol Summary:
C3RL4 cells were seeded at 1,000/well in 4 uL of assay medium into white solid 1,536-well tissue culture plates (Greiner Bio-One North America Inc. Monroe, NC) using a Multidrop Combi (Thermo Scientific, Waltham, MA) dispenser. After incubation at 37 C and 5% CO2 for an overnight, 23 nL of compounds dissolved in DMSO, positive control or DMSO only were transferred by a Pintool station (Kalypsys, San Diego, CA). One ul of 1 uM (final concentration) of Retinol was added right after the compound addition by using a Flying Reagent Dispenser (FRD) (Aurora Discovery, San Diego, CA). After 6 hr incubation at 37 C and 5% CO2, 5 uL of Amplite Luciferase reagent (AAT Bioquest Inc. Sunnyvale, CA) was added to each assay plate using an FRD. Luminescence was quantified on a ViewLux plate reader (PerkinElmer, Waltham, MA) after 30 min incubation at room temperature.

| Compound | Potency | activity, negative = inhibition |
| --- | --- | --- |
| Oc1ccc(C2CNCCc3c2cc(O)c(O)c3Cl)cc1 (stereo not given) | inactive |  |
| CCC(C)C1CCCCC1=O (stereo not given) | inactive |  |
| O=S(O)CO | inactive |  |
| O=c1n(CCO)c(=O)n(CCO)c(=O)n1CCO | inactive |  |
| N[C@H](C(=O)O)c1ccc(O)cc1 |  | -7.38% [at 19 µM] |
| N=C(N)c1ccc2cc(OC(=O)c3ccc(N=C(N)N)cc3)ccc2c1 | inactive |  |
| C=C(C)C(=O)OCCCCCCCC(C)C | inactive |  |
| COc1nc(N)nc2c1ncn2[C@@H]1O[C@H](CO)[C@@H](O)[C@@H]1O | inactive |  |
| Cc1ccc(=O)n(-c2ccccc2)c1 | inactive |  |
| Nc1c2c(nc3ccccc13)CCCC2O (stereo not given) | inactive |  |
| COc1ccccc1OCC(O)CN1CCN(CC(=O)Nc2c(C)cccc2C)CC1 (stereo not given) | inactive |  |
| O=C(CCCN1CCN(c2ccccn2)CC1)c1ccc(F)cc1 | inactive |  |
| CCSC(=O)N(CC(C)C)CC(C)C | inactive |  |
| CCO/C([O-])=N/c1c[n+](N2CCOCC2)no1 | inactive |  |
| Cn1c(N)c(N=O)c(=O)n(C)c1=O | inactive |  |
| C[N+](C)(C)CC(O)CC(=O)[O-] (stereo not given) | inactive |  |
| CC(C)NCC(O)c1ccc(NS(C)(=O)=O)cc1 (stereo not given) | inactive |  |
| N#Cc1ccc(C2CCCc3cncn32)cc1 (stereo not given) | inactive |  |
| Cn1cc(S(C)=O)c(=O)c2ccc(F)cc21 (stereo not given) | inactive |  |
| CO/N=C(/C(=O)N[C@@H]1C(=O)N2C(C(=O)OCOC(=O)C(C)(C)C)=C(C)CS[C@H]12)c1csc(N)n1 | inactive |  |

| Compound | Potency | activity, negative = inhibition |
| --- | --- | --- |
| Nc1cc(=O)[nH]c(N)n1 | inactive |  |
| O=Cc1cccc([N+](=O)[O-])c1 | inactive |  |
| CC(=O)CC(C)C | inactive |  |
| NC(=O)c1cn(Cc2c(F)cccc2F)nn1 | inactive |  |
| COc1ccc(CCN(C)CCCC(C#N)(c2cc(OC)c(OC)c(OC)c2)C(C)C)cc1OC (stereo not given) | inactive |  |
| CS(=O)(=O)O | inactive |  |
| CC(C)(C)c1nnc(NS(=O)(=O)c2ccccc2)s1 | inactive |  |
| O=c1[nH]c(=O)n([C@H]2C[C@H](O)[C@@H](CO)O2)cc1I | inactive |  |
| CCCN1CCCC[C@H]1C(=O)Nc1c(C)cccc1C | inactive |  |
| CCCN(CCC)CCc1cccc2c1CC(=O)N2 | inactive |  |
| O=C(O)CCCc1ccccc1 | inactive |  |
| NCCc1cnc[nH]1 | inactive |  |
| CC/C=C\CC/C=C/CO | inactive |  |
| CC(C)(O)C#CC(C)(C)O | inactive |  |
| N=C(N)c1ccc(OCCCOc2ccc(C(=N)N)cc2)cc1 | inactive |  |
| COc1ccc2c(c1)CCCC2=O | inactive |  |
| CCN(Cc1ccncc1)C(=O)C(CO)c1ccccc1 (stereo not given) | inactive |  |
| CCCCOCCOCCOCCCC | inactive |  |
| CO[C@]12C[C@@H](COC(=O)c3cncc(Br)c3)CN(C)[C@@H]1Cc1cn(C)c3cccc2c13 | inactive |  |
| CCO[Si](CCC1CCC2OC2C1)(OCC)OCC (stereo not given) | inactive |  |
